Only a selection was taken, and hits are over-represented in it overall.
KDM5B inh: blocks human KDM5B histone demethylase activity; Q9UGL1; KDM5B demethylase, FDH-coupled NADH fluorescence (FDH is formaldehyde dehydrogenase); Potency, µM (top dose mostly 57.7 µM), hits mostly inhibitors; actives 2.6% (n = 220,000); AID 1347165; active = well fitted inhibition curve with a large enough effect; also: 0% is about no effect; nearly all actives have a fitted effect of over 70% in size
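qHTS format, multiple compound concentrations. Buffer 50 mM HEPES pH 7.5/0.01% Tween-20; 200 nM KDM5BΔAP final; 10 min compound preincubation; substrate-mix levels 12.5 µM peptide, 25 µM α-KG, 0.25 mM NAD⁺; 30 min RT; ΔRFU.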
Numbers without * were called inactive; i = inactive. Potency is read from the fitted curve at half-maximal effect.

SMILES	KDM5B inh
CCCN(Cc1ccccc1)C(=O)c1cc2ccccc2oc1=O	i
CCOc1ccc(C(C)NC(=O)Cc2nn(C)c(=O)c3ccccc23)cc1 (stereo not given)	i
COc1ccccc1NC(=O)CSc1ccc2nnc(CCNC(=O)c3ccccc3)n2n1	i
COCC(=O)NC[C@H]1O[C@@H](CC(=O)N2CCN(c3ccccc3)CC2)[C@H](O)[C@@H]1O	i
Nn1c(SC(C(=O)N2CCOCC2)c2ccccc2)nnc1-c1ccccc1F (stereo not given)	i
Cc1ccc(C(=O)NNC(=O)CNS(=O)(=O)/C=C/c2ccccc2)cc1	i
O=S(=O)(c1cccc2nsnc12)N1CCCCCC1c1ccccc1Cl (stereo not given)	i
O=c1c2nc(Nc3ccccc3)ccc2ncn1-c1ccccc1	i
COC1CCC12CCN(C(=O)c1cccn1C)CC2 (stereo not given)	i
C=CCNC(=O)N[C@H]1CO[C@H]2[C@@H]1OC[C@@H]2Nc1nccc(-c2cccc(F)c2)n1	40µM*
O=C(NC1(c2ccc(F)cc2)CCC1)c1ccccn1	i
O=C(Nc1ccccc1)N1CCN(CCc2ccncc2)CC1	i
CCOc1c(Cl)cc(CNCc2cccc(C#N)c2)cc1OC	i
CC(C)C(=O)N1CCC2(CCNC(=O)CC2)CC1	i
Cc1ccc(C(=O)N2CCN(c3cccc(C(F)(F)F)c3)CC2)s1	i
CNC(=O)[C@@H]1CN(C(=O)CCn2cccn2)C[C@H]1COC	i
Cc1ccc(-c2nnc([C@H]3CCN(c4ncccn4)C3)o2)cc1	40µM*
FC(F)(F)c1cccc(/C=C/c2nc3c(ccc4ccccc43)s2)c1	i
COC(=O)C1CCN(Cc2cc(=O)oc3cc(-c4ccccc4)c(O)cc23)CC1	i
CC(C)CSc1nc2c(c(=O)n(C)c(=O)n2C)n1Cc1ccccc1Cl	i
CCN(CC)c1cc(CCC(=O)N2CCC(COC)CC2)ccn1	25µM*
N#Cc1ccccc1N=Cc1ccccc1Cl	i
Cn1nnnc1C1CCCN(C(=O)C2CC2)C1 (stereo not given)	i
CCCS(=O)(=O)Nc1ccc2n(c1=O)C[C@H]1C[C@@H]2CN(C(=O)c2ccc(-c3ccccc3)cc2)C1	20µM*
COc1cncc(Nc2cnc3ccc(-c4cccc(CO)c4)nn23)c1	i
SMILES	KDM5B inh
Cc1ccc(C)c(SCC(=O)Cc2ccccc2F)c1	i
Clc1cccc(-c2ccc(CNc3ncn[nH]3)o2)c1	i
Cc1cccc(C)c1OCCNC(=O)Cc1n[nH]c(=O)c2ccccc12	i
O=C(Nc1cccnc1Oc1ccccc1)c1cccc(Cl)c1Cl	i
O=C(NCc1cccc(F)c1)c1cnc2c(c1)N(C(=O)Cc1cccc(C(F)(F)F)c1)CCC2	i
O=C(O)c1nnn(-c2ccccc2)c1C(F)(F)F	i
CC1CCCN(C(=O)/C=C/c2cccs2)C1 (stereo not given)	i
O=C(Nc1ccccc1)Nc1cccc(-c2nnc(Cc3ccc4c(c3)OCO4)o2)c1	i
CC1(COc2cccnc2)COc2ccc(C(=O)N3CCOCC3)cc2N1 (stereo not given)	i
Cn1ncc2c(NCc3ccc(F)cc3)ncnc21	i
Fc1ccc(-c2csc(Nc3ccccc3)n2)cc1	i
O=C(c1cc2ccccc2oc1=O)N1CCCC(C(F)(F)F)C1 (stereo not given)	i
Cn1nccc1-c1cc2c(cn1)CN(Cc1ccncc1)CCN2	35µM*
CN1Cc2cccn2CC1CNC(=O)NC1CCCCC1 (stereo not given)	28µM*
Cc1cc(C(=O)NCc2cccs2)c2c(C3CCNC3)noc2n1 (stereo not given)	i
CCc1noc(-c2nc(Cc3ccccc3C)no2)n1	i
Nc1nc2c(c(C(=O)N[C@H](c3ccccn3)C3CC(O)C3)n1)CCCC2 (stereo not given in full)	28µM*
COc1ccc2c(-c3cc4cc(Cl)ccc4o3)cc(=O)oc2c1	i
O=S(=O)(Nc1nc2ccccc2nc1NC1CCCC1)c1ccc2ccccc2c1	i
Cc1cccc(-n2nc(-c3c(C)nc4scc(CC(=O)NC5CC5)n4c3=O)cc2C)c1	25µM*
Cc1cc(C)cc(NC(=O)CC2C(=O)Nc3nc(-c4ccccc4)nn32)c1 (stereo not given)	i
O=C1NC2(CCN(Cc3ccccc3)CC2)Oc2ccccc21	i
COc1ccc(NC(=O)CC2SCCNC2=O)c(OC)c1 (stereo not given)	i
COC(=O)c1cc(NC(=O)c2ccc(OC(F)F)cc2)c(F)cc1F	i
CC(C)c1ccc(NC(=O)c2cc3ncccn3n2)cc1	i
SMILES	KDM5B inh
COCc1nc2nc(-c3ccccc3)c(-c3ccnc(OC)c3)cc2n1C	i
CCn1nc(C(=O)N2CC(C(=O)N(C)C)Oc3ccccc32)c2ccccc2c1=O (stereo not given)	i
O=C(CCc1c[nH]c2ccccc12)N1CCC(c2c[nH]c3ccccc23)CC1	i
COCCNC(=O)c1ccc2c(c1)N(C)C(CC(=O)N1CCCC1)CO2 (stereo not given)	32µM*
O=S(=O)(c1ccc(=S)[nH]n1)C1CCCCC1	i
COCc1nc2c(NC(=O)CC3CCCCC3)cccn2n1	i
O=C1NC2(CCN(Cc3ccccc3C(F)(F)F)CC2)COc2ccccc21	i
O=C(NC1CCN(c2cc(-c3cccs3)[nH]n2)C1)c1ccc(F)c(F)c1 (stereo not given)	13µM*
O=C(Nc1cccc(F)c1)Nc1c(NC2CCCC2)c2ccccc2oc1=O	i
CC(C)c1ccc(CC(=O)N2CCCc3ncc(C(=O)N4CCCC[C@@H]4Cc4ccccc4)cc32)cc1	i
O=C(O)CNS(=O)(=O)c1cc(C(F)(F)F)ccc1Cl	i
CN(C)C(=O)c1cc(-c2ccc(S(C)(=O)=O)cc2)c2cnn(C)c2n1	79µM*
O=C(c1ccc2ccccc2n1)N1CCOC(C(F)(F)F)C1 (stereo not given)	i
COC(=O)CNC(=O)C1CCc2nnc(-c3ccc(Cl)cc3Cl)n21 (stereo not given)	i
CCOC(=O)c1cnc2ccc(OCC)cc2c1Nc1ccccc1OCC	i
Cn1cc(CN2CCOC[C@H](Oc3cnccn3)C2)cn1	i
c1ccc2c(-n3nnnc3SCc3nc4ccccc4[nH]3)cccc2c1	i
COc1ccc(C2CC23CCC2(CC2c2ccc(OC)cc2)C3=O)cc1 (stereo not given)	i
CC(C)=CC1C(C(=O)N(C)CC(=O)NC(C)(C)C)C1(C)C (stereo not given)	i
O=C(CN1C(=O)COc2ccccc21)Nc1cc(Cl)ccc1Oc1ccccc1	i
O=C(c1ccc2nnc(-c3ccc(F)cc3)n2c1)N1CCOCC1	i
CC(C)c1noc(-c2ccn3c(CNC(=O)c4ccc(F)cc4Cl)nnc3c2)n1	28µM*
CCOc1ccccc1C(=O)NCc1nnc2cc(-c3nc(C(C)C)no3)ccn12	14µM*

High-throughput results: PubChem BioAssay, National Center for Advancing Translational Sciences (NCATS)
